Assay outcomes: PubChem BioAssay, National Center for Advancing Translational Sciences (NCATS)
This is a sample that favours compounds with a hit; in the whole collection about 19% have one here.
DT40 TDP1 CPT: growth inhibition of DT40 Tdp1-/-;hTDP1 cells with camptothecin (screen for TDP1 inhibitors). 12% of 420,000 active. Potency, µM (highest dose often 46.2 µM), without a hit: top-dose activity change, negative = growth inhibition, hits mostly inhibitors. chicken DT40 Tdp1-/-;hTDP1 cells + 20 nM CPT, ATP luminescence, 48 h; note: potency is the fitted concentration of half-maximal effect; % is set by controls: 0 for no effect and ±100 for the full control effect; nearly all actives have a fitted effect of over 55% in size
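Cell growth measured by CellTiter-Glo luminescence after a minimum 48 h, 37 C compound exposure with 20 nM CPT in Tdp1-knockout DT40 cells stably expressing hTDP1, seeded 400/well; qHTS titration format.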
MCF10A rereplic: inducers of DNA re-replication in MCF 10A breast cells; 2.9% of 350,000 active; Potency, µM (series often up to 46.1 µM), without a hit: at the top dose activity, positive = re-replication, usual class: activators; MCF 10A DNA re-replication, Hoechst nuclear intensity, 48 h; note: potency is the fitted concentration of half-maximal effect; % of control where 0% means no effect; nearly all actives have a fitted effect of over 50% in size
SW480 rerep: DNA re-replication induction in SW480 cells; SW480 DNA re-replication, Hoechst DNA content imaging, 48 h; Potency, µM (titrated, usually from 46.1 µM), for the others: at the top dose re-replication activation, usual class: activators; 1.8% of 340,000 active; note: potency is the fitted concentration of half-maximal effect; % of control where 0% means no effect; nearly all actives have a fitted effect of over 55% in size
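Hoechst fluorescence of nuclei (405 nm excitation, 500-530 nm emission) measured by plate-scanning imager after 48 hr compound exposure at 37 C; re-replication scored as increased number of nuclei with elevated intensity.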
DT40 TDP1 no CPT: qHTS for Inhibitors of human tyrosyl-DNA phosphodiesterase 1 (TDP1): qHTS in cells in absence of CPT. 15% of 420,000 active. Potency, µM (highest dose often 46.2 µM), inactives show at the top dose activity change, negative = growth inhibition, hits mostly inhibitors. DT40 Tdp1-/- hTDP1 cells, no CPT, ATP luminescence, 48 h; note: potency is the fitted concentration of half-maximal effect; % is set by controls: 0 for no effect and ±100 for the full control effect; nearly all actives have a fitted effect of over 55% in size
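Seeded 400 DT40-hTDP1 cells/well (vehicle DMSO, no 20 nM CPT); pinned compounds; ≥48 hr at 37 °C; CellTiter-Glo luminescence as viability measure.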
IL-1B inflam inh: inflammasome signaling inhibition, IL-1 beta readout; 4.7% of 360,000 active; AID 743279; activity change, % at 57.5 µM; THP-1 LPS/ATP IL-1B secretion, AlphaLISA, 16 h; stronger effect = lower value; in the data active = activity change below about -50%; inconclusive = mostly about -30% to -49%; note: % is set by controls: 0 for no effect and ±100 for the full control effect
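THP-1 cells pretreated 1 hr with compounds (up to 57.5 uM final), then stimulated with LPS (250 ng/mL final) plus ATP (1.25 mM final); secreted IL-1B measured by AlphaLISA after 16 hr, decreased signal indicating inhibition.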
Chronic BCR inh: chronic active BCR signaling inhibition; 0.05% of 340,000 active; Potency, µM (titrated, usually from 46.1 µM), without a hit: at the highest dose activity change, negative = inhibition, usual class: inhibitors; ABC-DLBCL IkBa-CBG/CBR reporter, luminescence ratio, 4 h; active = well fitted inhibition curve with a large enough effect in the signal ratio, with a control signal flat, not every such curve was filed as active; inconclusive = small, poorly fitted or top-dose-only effect, or effect the other way, or a change in a side signal; the % refers to the signal ratio;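 note: potency is the fitted concentration of half-maximal effect; plate controls were basal doxycycline-induced cells for no effect and cells given 10 µM MG132 for full effect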
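TMD8 ABC-DLBCL cells carrying doxycycline-inducible green luciferase fused to IkappaBalpha plus unfused red luciferase were exposed to compounds (up to 46 uM) for 4 hrs at 37C. Activity came from the overlap-corrected green/red luminescence ratio.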
Active calls of the source: *; u = inconclusive; x = no result shown; [ ] = remark or other dose. Unless noted, calls come from the whole dose curve; as a rule, active = well fitted curve in the direction sought with a large enough effect; inconclusive = small, poorly fitted or top-dose-only effect, or another doubt; inactive = no such curve, though single readings can be large; an effect the other way counts as inactive or inconclusive.

SMILES	DT40 TDP1 CPT	MCF10A rereplic	SW480 rerep	DT40 TDP1 no CPT	IL-1B inflam inh	Chronic BCR inh
CCOc1ccc(CCNC(=O)c2cccc(S(=O)(=O)N3CC(C)OC(C)C3)c2)cc1OCC (centres undefined)	u	16%	u	9.2µM*	10	-3%
Cc1cc2nc(-c3cccc(Br)c3)c(Cc3ccccc3)n2c(C)c1Br	16µM*	x	x	u	60	x
FC(F)(F)c1ccc(NC(=S)NCc2ccccc2)cc1	15µM*	u	9%	u	-62*	5%
Cc1cc(C)c(C(=O)COC(=O)C2CCN(c3ccc(C(F)(F)F)cn3)CC2)cc1C	u	7%	-1%	u	19	14%
NCC1OC(n2cnc3c(N)ncnc32)CC1O (centres undefined)	-7%	4%	2%	-19%	1	x
O=C(CSc1nccn(-c2ccc3c(c2)OCCO3)c1=O)Nc1ccccc1	u	1%	1%	u	-6	-5%
O=C(NCc1nnnn1-c1ccc(F)c(F)c1)c1cc2ccccc2o1	-7%	-6%	-13%	-12%	-23	-4%
CC1=C(C#N)c2nc(N)c(C#N)c(C)c2/C1=C\c1ccc(OCC(=O)O)c(Cl)c1	-28%	1%	1%	u	17	3%
Cn1c(=O)c2c(ncn2CC(=O)OCC(=O)Nc2ccc(F)cc2F)n(C)c1=O	-11%	0%	-8%	-9%	-2	-1%
COc1ccc(/C=C/c2nc3ccccc3n2C)cc1	9.2µM*	15%	1%	8.2µM*	-73*	u
O=C(Nc1nnc(C2=COCCO2)o1)c1cccc(C(F)(F)F)c1	26µM*	u	13%	15µM*	4	u
CC(Oc1ccc2ccc(=O)oc2c1)C(=O)NC1CC(C)(C)NC(C)(C)C1 (centres undefined)	-2%	0%	25%	29%	-1	-3%
Nn1c(COc2ccccc2F)nnc1SCC(=O)NC1CCCCC1	16%	0%	-5%	0%	-1	0%
C=CCOc1ccc(CC(=O)O)cc1Cl	0%	1%	-5%	2%	x	x
CCOCCOC(=O)c1[nH]c2c(c1C)C(=O)CC(c1ccc(N(C)C)cc1)C2 (centres undefined)	23µM*	u	u	u	2	u
Cc1ccccc1-n1c(SCC(N)=O)nc2sc(-c3ccccc3)cc2c1=O	u	-2%	-14%	18µM*	-15	u
CSc1nccc(NC(=O)c2cccc(Br)c2)n1	-5%	1%	0%	21µM*	u	1%
COc1ccc(C(=O)Nc2ccnn2C2CCN(C(=O)c3cnsn3)CC2)cc1	-16%	-2%	-4%	-4%	-13	2%
COc1cc(C(=O)Oc2cccc(/C=N/NC(=O)c3cc(C)[nH]n3)c2)cc(OC)c1OC	u	3%	1%	21µM*	-21	u
CC1(C)CN(c2ccccc2)C(=O)[C@H]1CC(=O)Nc1ccccc1	-28%	x	x	-13%	1	x
COc1ccc(S(=O)(=O)N(CCc2ccccc2)CC(=O)NCc2ccc(C)cc2)cc1	u	x	x	21µM*	x	x
Cc1ccc([N+](=O)[O-])cc1NC(=O)CSc1n[nH]c(-c2cccnc2)n1	-21%	8%	-13%	-11%	3	0%
CC1Cc2cc(/C=C3/SC(N4CCC(C(N)=O)CC4)=NC3=O)ccc2O1 (centres undefined)	15µM*	-13%	13µM*	18µM*	x	6%
CN(C(=S)Nc1ccc(SC(F)F)cc1)C(c1ccccc1)c1ccccc1	u	u	1%	u	u	5%
COc1ccc(C(C)=O)cc1CSc1nc2ccccc2c(=O)n1-c1ccccc1C	18µM*	4%	4%	21µM*	-3	u
SMILES	DT40 TDP1 CPT	MCF10A rereplic	SW480 rerep	DT40 TDP1 no CPT	IL-1B inflam inh	Chronic BCR inh
CC(C)CCNC(=O)c1nn(C)c2c1CSc1ccccc1-2	u	x	x	18µM*	x	x
CCOc1ccc2[nH]c(=O)c(CN(CCO)C(=O)CC)cc2c1	-6%	-8%	-4%	2%	8	u
CCCCN(CC)CCCNC(=O)c1cc2cc3ccc(OC)cc3nc2o1	u	-3%	7%	u	-50*	-13%
COc1ccc(CN2CCc3c([nH]c4ccccc34)C2)c(OC)c1C	u	u	20%	u	-89*	-8%
COc1ccccc1C(=O)O/N=C1/CCCc2c1ccc(OC)c2[N+](=O)[O-]	-25%	22%	-1%	u	-21	-2%
COC(=O)c1ccccc1NC(=O)CN1CCC(n2nnc3cc(C(F)(F)F)ccc32)CC1	-3%	u	1%	-29%	13	u
O=C(OC1C[C@@H]2CC3C[C@H](C1)N2CC3=O)c1c[nH]c2ccccc12 (some centres undefined)	u	3%	1%	21µM*	x	x
COc1ccc(OCc2ccc(-c3nc(C#N)c(N4CCC(C)CC4)o3)o2)cc1	u	x	x	23µM*	x	x
CCc1nc2ccc(C(=O)NCCCN3CCCC3=O)cn2c1N(CC)Cc1cccc(Br)c1	21µM*	x	x	u	1	x
COc1ccc(OC)c(C=C2CCc3ccccc3C2=O)c1	21µM*	x	x	u	-2	x
COC(=O)C[C@@H]1CC[C@H](NC(=O)c2cnccn2)[C@@H](CO)O1	4%	x	x	2%	15	x
COc1cccc(N(C(=O)CNC(=O)c2ccco2)C(C(=O)NC2CCCC2)c2cccnc2)c1 (centres undefined)	1%	2%	3%	-6%	-26	-1%
Cn1c(Sc2ccc(Cl)cc2)c(C=O)c2ccccc21	u	u	u	21µM*	-81*	-6%
Cc1ccccc1Nc1c([N+](=O)[O-])cncc1[N+](=O)[O-]	u	-1%	15%	15µM*	8	0%
COc1ccc(NC(=O)c2oc3ccccc3c2NC(=O)c2cc(=O)c3cc(Cl)ccc3o2)cc1	4%	x	x	-11%	x	x
COc1cnc(SCCC(F)=C(F)F)[nH]c1=O	-1%	1%	-18%	-9%	-6	11%
CCN(CC)S(=O)(=O)c1cccc(C(=O)Nc2ccccc2C(=O)Nc2ccc(OC)cc2)c1	10µM*	x	x	10µM*	x	14%
Cc1ccc(-n2c(N)c(C(N)=O)sc2=S)c(C)c1	u	-7%	-10%	26µM*	0	-29%
